# In PubChem BioAssay (NCI):
# The panel holds about 79,000 compounds, 15% with a hit somewhere; the sample as a whole holds those more often. A number with no mark means an inactive call. Activity calls are given as the source filed them. Rule as the data show it: active = growth inhibition above about 70%; inactive = the rest.
# How the values were obtained:
# [1] = NCI Yeast Anticancer Drug Screen. Data for the rad50 strain (AID 155);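 also: 0% = growth of vehicle-only cultures of the same strain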; conditions: S. cerevisiae rad50 strain growth inhibition, hits give high values
# Procedure, shortened: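 A DNA repair-deficient yeast mutant serves as the test organism; compound-induced growth inhibition is calculated against vehicle-treated cells.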
# [2] = NCI Yeast Anticancer Drug Screen. Data for the mec2-1 strain (AID 157); conditions: S. cerevisiae mec2-1 strain, hits give high values
# Procedure, shortened: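 Yeast mec2-1 mutant treated with compound. Readout: growth inhibition vs vehicle controls.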
# [3] = NCI Yeast Anticancer Drug Screen. Data for the sgs1 mgt1 strain (AID 161);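 also: 0% = growth of cultures given vehicle only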; conditions: S. cerevisiae sgs1 mgt1 strain, hits give high values
# Procedure, shortened: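 Test agents were incubated with a DNA-repair-mutant yeast strain. Growth was then read and compared against vehicle-treated controls.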
# [4] = NCI Yeast Anticancer Drug Screen. Data for the cln2 rad14 strain (AID 165);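 also: 0% = growth equal to vehicle treated cultures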; conditions: S. cerevisiae cln2 rad14 strain, hits give high values
# Procedure, shortened: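 cln2 rad14 yeast strain; compound exposure; growth inhibition read vs vehicle controls.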
# [5] = NCI Yeast Anticancer Drug Screen. Data for the bub3 strain (AID 167); conditions: S. cerevisiae bub3 mutant strain, hits give high values
# Procedure, shortened: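 Inhibition values come from growth of compound-treated mutant yeast normalised to vehicle-treated controls.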
# [6] = NCI Yeast Anticancer Drug Screen. Data for the mlh1 rad18 strain (AID 175); conditions: S. cerevisiae mlh1 rad18 strain growth inhibition, hits give high values
# Procedure, shortened: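 Yeast w/ defined DNA-repair lesions; compound exposure; growth vs vehicle controls → % inhibition.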
# [7] = at 5.0 µM (retest, dose inferred, filed as 0.5)
# [8] = at 50.0 µM (retest, dose inferred, filed as 5.0)
SMILES,"growth inhibition [1, 7]","growth inhibition [1, 8]",growth inhibition ([1]; at 50.0 µM),"growth inhibition [2, 7]","growth inhibition [2, 8]",growth inhibition ([2]; at 50.0 µM),"growth inhibition [3, 7]","growth inhibition [3, 8]",growth inhibition ([3]; at 50.0 µM),"growth inhibition [4, 7]","growth inhibition [4, 8]",growth inhibition ([4]; at 50.0 µM),"growth inhibition [5, 7]","growth inhibition [5, 8]",growth inhibition ([5]; at 50.0 µM),"growth inhibition [6, 7]","growth inhibition [6, 8]",growth inhibition ([6]; at 50.0 µM)
Oc1ccc(O)c2c1N=NC21c2ccccc2Oc2ccccc21,5%,86% (active),65.6%,7%,89% (active),54%,6%,91% (active),83% (active),10%,84% (active),86.5% (active),5%,89% (active),86.6% (active),8%,95% (active),90.8% (active)
CCCCCCCCCCCCCCCCOC(=O)C[n+]1ccc(C(N)=O)cc1,-2%,97% (active),98% (active),-8%,99% (active),98.1% (active),21%,94% (active),98.9% (active),0%,72% (active),69.3%,-3%,97% (active),93% (active),32%,96% (active),98.2% (active)
CC(C)/C(Cl)=N/OC(=O)Nc1ccc(OC(F)(F)F)cc1,2%,98% (active),81% (active),-30%,98% (active),88.3% (active),39%,98% (active),83.5% (active),-7%,97% (active),76.2% (active),-27%,98% (active),85.5% (active),-7%,97% (active),77.1% (active)
O=C1/C(=C\c2ccccc2)CN(C(=O)CCN2CCCCC2)C/C1=C/c1ccccc1,16%,71% (active),89.8% (active),22%,57%,92.8% (active),98% (active),99% (active),90.3% (active),83% (active),99% (active),90.3% (active),99% (active),99% (active),90.8% (active),28%,74% (active),88.8% (active)
Cc1cc(N(CCOS(C)(=O)=O)CCOS(C)(=O)=O)ccc1C=Nc1cc(Br)c(O)c(Br)c1,4%,71% (active),82.5% (active),-93%,63%,72.6% (active),2%,53%,84.2% (active),4%,43%,50.4%,2%,24%,21.1%,22%,91% (active),95.8% (active)
Clc1ccc(/C=N\Nc2ccccc2)c(Cl)c1,4%,99% (active),76.8% (active),1%,99% (active),44.9%,-1%,98% (active),30.1%,2%,86% (active),-6.9%,-2%,99% (active),31.7%,1%,99% (active),66.4%
COc1cc(O)c2c(=O)c3cccc(C)c3[nH]c2c1,8%,73% (active),2.6%,-17%,28%,54.9%,3%,41%,46.1%,14%,37%,49.4%,2%,54%,62.6%,2%,54%,70% (active)
CN(C)CC/C(=N\Nc1ccc(Cl)cc1Cl)c1ccccc1,90% (active),99% (active),99.5% (active),79% (active),100% (active),99.5% (active),97% (active),100% (active),99.5% (active),95% (active),99% (active),99.2% (active),96% (active),100% (active),99.5% (active),96% (active),100% (active),99.2% (active)
N#C/C(=C1C=C/C(=N/O)c2ccccc2/1)c1ccc(Cl)cc1,11%,17%,56%,-6%,26%,77.3% (active),1%,1%,60.8%,-1%,6%,41.1%,-4%,61%,34.5%,-9%,28%,72.6% (active)
CC(C)n1nnc2ccccc2c1=Nc1ccccc1,1%,85% (active),96.1% (active),-6%,95% (active),97% (active),-2%,89% (active),96.2% (active),6%,16%,91.3% (active),0%,63%,95.5% (active),16%,90% (active),96.5% (active)
O=C1CSC(c2ccccc2O)N1c1ccc(-n2c(-c3ccccc3)nc3ccccc3c2=O)cc1 (configuration not stated),2%,78% (active),67.3%,-1%,39%,64.4%,5%,50%,72.5% (active),29%,79% (active),78.5% (active),-13%,56%,74.8% (active),0%,81% (active),75.5% (active)
Cc1cc(C(=O)O)c(C)c2c1sc1ccccc12,6%,87% (active),76.8% (active),3%,79% (active),27.2%,12%,82% (active),62.8%,-64%,81% (active),42%,-11%,-14%,51.1%,0%,81% (active),81.2% (active)
Cc1ccc(SCN2CCCCC2)cc1 (tested in a mixture with another compound),21%,29%,62%,1%,2%,12.6%,23%,22%,35.9%,-10%,18%,0.35%,-9%,4%,1.2%,20%,44%,75.2% (active)
CC(=O)N(C1=C(Cl)C(=O)c2ccccc2C1=O)c1ccc(C)cc1,99% (active),99% (active),99.5% (active),100% (active),100% (active),99.5% (active),100% (active),100% (active),99.6% (active),100% (active),98% (active),94% (active),99% (active),99% (active),96.5% (active),100% (active),100% (active),99.5% (active)
CS(=O)(=O)N\N=C1/C=C\C(=N/NS(C)(=O)=O)CCc2ccc(cc2)CC1,-1%,77% (active),86.3% (active),7%,96% (active),88.8% (active),-34%,92% (active),93.3% (active),-1%,19%,39.6%,-4%,92% (active),90% (active),5%,95% (active),94.5% (active)
O=c1c2ccccc2sc2cccc(NCCCN3CCN(CCCNc4cccc5sc6ccccc6c(=O)c45)CC3)c12,-1%,4%,28.4%,-2%,-3%,-10.7%,4%,13%,3.3%,-3%,-6%,46%,-2%,-5%,-9.1%,-3%,-65%,0.6%
CCCCCCCCCc1cc(=O)[nH]c(=S)[nH]1,17%,74% (active),85.1% (active),6%,72% (active),77.7% (active),25%,65%,79.3% (active),-13%,58%,50.5%,8%,77% (active),85.9% (active),20%,84% (active),86.8% (active)
O=[N+]([O-])c1ccc2c(c1)N([O-])C1(CCCCC1)[N+]2=O,25%,99% (active),89% (active),24%,99% (active),92.9% (active),23%,97% (active),91.2% (active),22%,98% (active),88% (active),10%,98% (active),91.1% (active),37%,99% (active),88.4% (active)
CCCCCCCCCC1OCC(C)O1 (configuration not stated),3%,30%,53%,3%,30%,44.6%,-2%,38%,73.2% (active),6%,17%,4%,7%,36%,7.7%,4%,62%,61.2%
